Screens (PubChem BioAssay)
In the library only some 21% were active in any assay of this set; here they are far more common.
Pf growth 96h – inhibits malaria parasite growth, 96 h; P. falciparum luciferase reporter growth, 96 h; Potency, µM (top dose mostly 28.7 µM), hits mostly inhibitors; 320,000 tested, 6.9% active
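Erythrocytes infected with luciferase-expressing P. falciparum were dispensed at 2% hematocrit and 0.05% parasitemia (final), then incubated with compounds 96 hours at 37 C in 5% CO2. Luminescence after detection reagent addition reported growth.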
Cycloheximide cs – counter-screen for Shiga toxin inhibitors: cycloheximide protein synthesis inhibition; cell reporter, cycloheximide protein synthesis inhibition counterscreen; max response, %; 300,000 tested, 12% active; in the data active = max response mostly above about 13%, no sharp cut-off; inactive = mostly below about 14%; note: read at 38.3 µM for the half of the compounds with a filed dose
Giardia FBPA inh – Giardia lamblia aldolase inhibition | Potency, µM (doses to about 59.6 µM), most hits filed as inhibitors | 290,000 tested, 0.71% active | purified Giardia FBPA | A8B2U2; note: nearly all actives have a fitted effect of over 55% in size
Target sequence (A8B2U2 whole entry, looked up): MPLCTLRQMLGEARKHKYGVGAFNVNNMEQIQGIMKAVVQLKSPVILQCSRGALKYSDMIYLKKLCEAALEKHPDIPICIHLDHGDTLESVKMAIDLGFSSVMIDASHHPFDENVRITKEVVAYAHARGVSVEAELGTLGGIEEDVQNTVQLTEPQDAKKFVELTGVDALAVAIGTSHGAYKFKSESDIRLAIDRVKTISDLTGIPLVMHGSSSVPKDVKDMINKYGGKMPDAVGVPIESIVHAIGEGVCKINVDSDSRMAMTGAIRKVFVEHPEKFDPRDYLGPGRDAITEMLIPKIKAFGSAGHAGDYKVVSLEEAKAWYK
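Giardia FBPA (40 nM reagent) was preincubated 10 min at RT with compound (up to 57.5 uM final), then substrate plus GAPDH/TPI/NAD/arsenate coupling system with diaphorase/resazurin was added; resorufin fluorescence (525/598 nm) was read after 20 min.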
Pf growth 48h – inhibits P. falciparum growth in the first generation, 48 h. P. falciparum luciferase growth in erythrocytes, 48 h. Potency, µM (top dose mostly 28.7 µM), actives largely listed as inhibitors. 310,000 tested, 5.9% active. AID 504832
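Erythrocytes infected with P. falciparum carrying an integrated firefly luciferase reporter (2% hematocrit, 0.1% parasitemia final) were exposed to compounds in RPMI 1640 with 0.5% Albumax at 37 C, 5% CO2. Growth inhibition was scored as reduced luminescence.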
NS1 function inh – inhibitors of influenza NS1 protein function. Potency, µM (highest dose often 46.1 µM). 270,000 tested, 0.4% active. AID 2326; calls by dose curve; note: actives are rising curves; nearly all actives have a fitted effect of over 50% in size
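S. cerevisiae expressing influenza A NS1, grown in glucose, washed, then diluted 1:100 into pH 6.0 -URA galactose medium with 23 nl compound. Growth recovery read as OD600; NS1-free strain serves as control.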
Shiga toxin inh – blocks Shiga toxin action in Vero cells. Vero cells, Shiga toxin protein synthesis inhibition reporter. inhibition, % at 38.7 µM. 290,000 tested, 9.2% active; in the data active = inhibition mostly above about 28%, no sharp cut-off; inactive = mostly below about 43%
Of the large screens only hits and unclear results are named; the others gave an inactive call. Unless noted, calls come from the whole dose curve; as a rule, active = well fitted curve in the direction sought with a large enough effect; inconclusive = small, poorly fitted or top-dose-only effect, or another doubt; inactive = no such curve, though single readings can be large; an effect the other way counts as inactive or inconclusive.

Cc1ccc(C(C)NC(=O)c2cc3cc(Br)ccc3oc2=N)cc1 (centres undefined)	Pf growth 48h inconclusive (no result: Giardia FBPA inh)
COc1ccc(OC)c(NC(=O)C(=S)NC2CCCCC2)c1	Pf growth 48h inconclusive
COc1cccc(F)c1C(=O)NC(=O)Nc1ccc2nc(C)oc2c1	Pf growth 96h 2.1µM, Giardia FBPA inh inconclusive, Pf growth 48h 2.1µM
Cc1ccc2c(c1)C(=O)C(=O)N2CC(=O)OC(C)C	Pf growth 96h 0.0294µM
COc1cc(-c2cccc([C@H]3[C@@H]4C=CC[C@@H](C)[C@@H]4C(=O)N3Cc3ccccc3)c2)cc(OC)c1OC	none (no result: Pf growth 96h, Pf growth 48h, NS1 function inh)
Fc1ccccc1N1CCN(CCCc2ccccc2)CC1	Pf growth 96h 12µM, Giardia FBPA inh inconclusive
Cc1ccc(S(=O)(=O)/N=C(/NC(=S)Nc2ccccc2)c2ccccc2)cc1	Cycloheximide cs 30, Giardia FBPA inh inconclusive, Shiga toxin inh 73 (no result: Pf growth 48h)
CC1(c2ccc(OC(F)F)cc2)NC(=O)N(CC(=O)Nc2cccc(F)c2)C1=O (centres undefined)	none
CCOCCCNC(=O)c1cc2c(-c3ccc(Cl)cc3)nn(C)c2s1	none (no result: Pf growth 48h)
CC(=O)O[C@H]1C(=O)[C@@]2(C)C([C@H](OC(=O)c3ccccc3)[C@]3(O)C[C@H](OC(=O)[C@H](O)[C@@H](NC(=O)c4ccccc4)c4ccccc4)C(C)=C1C3(C)C)[C@]1(OC(C)=O)CO[C@@H]1C[C@@H]2OC(=O)[C@H](C)NC(=O)c1ccc(-c2c3ccc(=O)cc-3oc3cc(O)ccc23)c(C(=O)O)c1 (some centres undefined)	Shiga toxin inh active (no result: Pf growth 96h, Pf growth 48h, NS1 function inh)
O=C(CSCCc1ccccn1)Nc1ccccn1	Cycloheximide cs 15
O=C(NCCCn1ccnc1)c1ccc(Br)s1	none
O[C@@H](c1cc(C(F)(F)F)nc2c(Cl)cc(Cl)cc12)C1CCCCN1 (some centres undefined)	none (no result: Pf growth 96h, Cycloheximide cs, Giardia FBPA inh, Pf growth 48h, Shiga toxin inh)
Cc1nc(-c2cccc(Br)c2)ccc1C(=O)O	none (no result: NS1 function inh)
CCC1C(=O)CC(c2ccco2)NC1c1ccco1 (centres undefined)	none
CC1(C)NC(=O)N(CCCCOc2ccc3c(c2)CCC3)C1=O	Pf growth 48h inconclusive (no result: Pf growth 96h)
CC(C)N(Cc1nc(-c2ccccc2)no1)C(=O)C(Cl)(Cl)Cl	Pf growth 48h 1.9µM
C=CCN1C(=O)C(CC(=O)O)S/C1=N/N=C/c1ccc(N(CC)CC)cc1 (centres undefined)	none (no result: Cycloheximide cs, Giardia FBPA inh, NS1 function inh, Shiga toxin inh)
COc1ccc(CCC(=O)Nc2ccc(Cn3ccnc3)cc2)cc1	Pf growth 96h inconclusive, Pf growth 48h inconclusive
CCCCN(CC)CCNC(=O)c1cc2c(-c3ccc(Cl)cc3)nn(C)c2s1	Pf growth 48h 0.329µM
O=C(NC(=O)c1c(F)cccc1F)Nc1ccc(Cl)c(Oc2ncc(C(F)(F)F)cc2Cl)c1	Pf growth 96h inconclusive (no result: Cycloheximide cs, Giardia FBPA inh, NS1 function inh, Shiga toxin inh)
COc1ccc(-c2cc(-c3cc(F)ccc3O)[nH]n2)cc1OC	Pf growth 96h inconclusive, Cycloheximide cs 37.7, Shiga toxin inh 78.1 (no result: Giardia FBPA inh)
O=C(CSCCc1ccccn1)Nc1ccc(Br)cn1	none
CC(O)C(=O)N/N=C/c1cccc(Cl)c1Cl (centres undefined)	Cycloheximide cs 20
O=C(CSc1ccc(-c2ccco2)nn1)c1ccc(F)cc1	Cycloheximide cs 29, Shiga toxin inh active
C[S@@](=O)CCCCN=C=S	Cycloheximide cs 57 (no result: Pf growth 96h, Pf growth 48h, NS1 function inh)
CCOC(=O)Nc1nnc(-c2ccc(OC)cc2)s1	Pf growth 96h inconclusive, Cycloheximide cs 24 (no result: Pf growth 48h)
COCCn1c(=O)cnc2cnc(Oc3ccc(OC)cc3)nc21	none (no result: Pf growth 96h, Cycloheximide cs, Pf growth 48h, NS1 function inh, Shiga toxin inh)
COc1ccc(CN(Cc2cccnc2)S(=O)(=O)c2ccc(-n3cnnn3)c(OC)c2)cc1	Pf growth 48h 12µM
COc1ccc(Nc2oc(COc3ccccc3F)nc2C#N)cc1	Pf growth 96h inconclusive (no result: Pf growth 48h)
Cc1ccc(-c2nc(CSCC(=O)N3CCN(c4ccccn4)CC3)c(C)o2)cc1	Pf growth 96h 10.4µM (no result: Pf growth 48h)
CC(=O)c1cccc(NS(=O)(=O)c2cc3c(cc2C)N(C(C)=O)CCO3)c1	Pf growth 96h inconclusive
CC(=O)C1=C(S(=O)(=O)c2ccc(C)cc2)CS(=O)(=O)C1	Cycloheximide cs 20
OC[C@@H]1CCCN1Cc1cn(-c2ccccc2)nc1-c1ccc2c(c1)OCO2	Pf growth 48h 13µM
CC(=O)c1ccc(S(=O)(=O)N(C)CC(=O)NCC2CCCCC2)cc1	Shiga toxin inh 53
Cc1ccc(CN2C3CCCC2CC(NC(=O)Nc2cccc(F)c2)C3)cc1 (centres undefined)	Pf growth 48h 1.9µM
COc1ccc(N=C2CCS(=O)(=O)c3sccc32)cc1	Cycloheximide cs 41
CCn1c(C)cc(/C=C2/SC(=O)N(C(C)C(=O)OC)C2=O)c1C (centres undefined)	Cycloheximide cs 48, Shiga toxin inh 106
Cn1c(=NC(=O)COc2ccccc2)sc2cccc(F)c21	none
Nc1c(OCC(=O)O)ccc2cc(S(=O)(=O)O)ccc12	none (no result: Pf growth 96h, Cycloheximide cs, Giardia FBPA inh, Pf growth 48h, Shiga toxin inh)
CCCNC(=O)c1cc(-c2ccc(OC)cc2)on1	Pf growth 96h inconclusive, Cycloheximide cs 50.8, Shiga toxin inh 69.5
Fc1ccc(Cn2nnnc2C(c2ccc(Cl)cc2)N2CC=C(c3ccc(F)cc3)CC2)cc1 (centres undefined)	Pf growth 48h 11.7µM
O=C(/C=C/c1cccs1)N1CCC2(CC1)Oc1ccc(Cl)cc1C(=O)C21CC(c2cccnc2)=NO1 (centres undefined)	Pf growth 96h 12µM, Pf growth 48h 13µM
O=c1[nH]c2ccc(N/C(=N/S(=O)(=O)c3ccccc3)c3ccccc3)cc2[nH]1	Pf growth 96h 4.1µM
COc1cc(CN(C2CCCCC2)S(=O)(=O)c2ccc(S(=O)(=O)N(C)C3CCCCC3)cc2)cc(OC)c1OC	Pf growth 96h 8.3µM, Pf growth 48h inconclusive, NS1 function inh inconclusive
c1cncc(-c2nnc(SCc3nc4ccccc4[nH]3)o2)c1	Giardia FBPA inh inconclusive (no result: Pf growth 96h)
CC(C)CCn1c(=O)c2sccc2n2c(CCCC(=O)N3CCN(c4ccccn4)CC3)nnc12	Pf growth 96h inconclusive, Pf growth 48h inconclusive (no result: Giardia FBPA inh)
N#Cc1ccccc1-c1ccc2ncnc(NCc3cccs3)c2c1	none (no result: Pf growth 96h, Cycloheximide cs, Pf growth 48h, NS1 function inh, Shiga toxin inh)
COCc1cc(Sc2ccc(Cl)cc2)nc(-c2ccccc2)n1	Pf growth 48h inconclusive
Cc1ccc(NC(=O)c2cnccn2)cc1	Pf growth 96h inconclusive, Cycloheximide cs 34, Shiga toxin inh 72 (no result: NS1 function inh)
O=C(Nc1c(-c2ccccc2)nc2ccccn12)c1cccc(F)c1	none
CCOc1ccc(N2CC(C(=O)Nc3ccc4c(c3)OCCO4)CC2=O)cc1 (centres undefined)	Cycloheximide cs 50, Shiga toxin inh 62 (no result: Giardia FBPA inh)
COc1ccc(C(=O)OCC(=O)N(C)C2CCS(=O)(=O)C2)cc1Br (centres undefined)	none (no result: Cycloheximide cs, Giardia FBPA inh, NS1 function inh, Shiga toxin inh)
CC(C)c1ccc(OCc2ccc(C(=O)N3CCN(c4ccccn4)CC3)cc2)cc1	Cycloheximide cs 30, Pf growth 48h inconclusive
Cc1ccc(NC(=O)/C=C/c2ccc(Cl)cc2)nc1	Cycloheximide cs 22, Shiga toxin inh 50
